Bioassay records (PubChem)
eIF4H inh – inhibitors of RNA binding by human eIF4H | eIF4H fluorescence polarization binding assay | inhibition, % at 35 µM | 0.94% of 290,000 active | AID 2012;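 further: calls also rest on retests at 20 µM and on dose response follow-up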
PABP1 MLLE inh – blocks PAM2 peptide binding to the PABP1 MLLE domain; P11940; GST-MLLE / FITC-PAM2 fluorescence polarization; inhibition, % at 20 µM; 0.36% of 360,000 active; AID 588489; in the data active means inhibition above about 35%, passing the limit was not always enough;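 further: plate controls were DMSO wells with GST-MLLE for no effect and wells lacking GST-MLLE protein for full effect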
Target sequence (P11940 whole entry, looked up, the tested form may be a part): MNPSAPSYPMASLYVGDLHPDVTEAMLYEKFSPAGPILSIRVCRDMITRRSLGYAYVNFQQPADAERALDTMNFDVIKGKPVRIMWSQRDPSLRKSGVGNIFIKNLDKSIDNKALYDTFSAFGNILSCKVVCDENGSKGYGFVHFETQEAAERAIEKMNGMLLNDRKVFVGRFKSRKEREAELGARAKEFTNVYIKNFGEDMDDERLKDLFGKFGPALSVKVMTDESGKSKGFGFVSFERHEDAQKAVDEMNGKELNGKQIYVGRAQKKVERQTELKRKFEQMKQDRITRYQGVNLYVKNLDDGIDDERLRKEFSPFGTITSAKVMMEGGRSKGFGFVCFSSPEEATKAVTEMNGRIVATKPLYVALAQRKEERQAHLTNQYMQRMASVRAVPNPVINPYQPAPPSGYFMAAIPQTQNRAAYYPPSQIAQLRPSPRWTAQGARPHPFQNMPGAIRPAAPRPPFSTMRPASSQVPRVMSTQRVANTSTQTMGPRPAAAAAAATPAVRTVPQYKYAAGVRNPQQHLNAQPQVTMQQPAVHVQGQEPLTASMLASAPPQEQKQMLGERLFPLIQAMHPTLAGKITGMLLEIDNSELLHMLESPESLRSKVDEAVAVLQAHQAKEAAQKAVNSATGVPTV
CRFR2-BP antag – blocks CRF-induced signaling of the CRF-BP/CRF-R2 complex. HEK293 CRF-R2/CRF-BP, CRF-induced calcium fluorescence. inhibition, % at 11.8 µM. 0.59% of 350,000 active;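 active means inhibition of the ligand-induced calcium signal above about 50% at the single tested concentration, limit read from the data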
PABP FP inh – blocks human PABP binding to poly(A) RNA; P11940; fluorescence polarization; inhibition, % at 35 µM; 1% of 290,000 active; AID 2014;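 further: calls also rest on retests at 20 µM and on dose response follow-up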
PHOSPHO1 block – inhibitors of human PHOSPHO1 phosphatase; Q8TCT1; recombinant PHOSPHO1, absorbance phosphatase assay; inhibition, % at 13.3 µM; 1.1% of 290,000 active; AID 1565; in the data active means inhibition above about 60%
An asterisk follows results filed as active; u = inconclusive; x = no result shown; + = active, no number. Rows were chosen to be rich in hits. Some 2.6% of all compounds tested hit in one or more screens of this group. Unless noted, how the calls were made is not given here.

SMILES	eIF4H inh	PABP1 MLLE inh	CRFR2-BP antag	PABP FP inh	PHOSPHO1 block
CC1CN(S(=O)(=O)c2cccc(C(=O)OCc3cc(=O)oc4cc(O)ccc34)c2)CC(C)O1 (centres undefined)	38	-3	-13	21	14
O=C(C1=C(O)C(=O)N(CCCN2CCOCC2)C1c1ccccn1)c1cc2ccccc2o1 (centres undefined)	-7	4	4	21	79*
COc1ccc(Nc2nc(N)nc(CN3CCc4ccccc4C3)n2)cc1	-11	6	-10	-8	-15
c1ccc(-c2nn3c(Cn4cnc5ccccc54)nnc3s2)cc1	-4	19	-4	4	66*
CC(=O)SC(C[N+](=O)[O-])c1cn(C(C)=O)c2ccccc12 (centres undefined)	5	25	-4	10	63*
CCOC(=O)c1nnn(CC(=O)N2N=C(c3ccccc3)CC2c2ccccc2)c1C(=O)OCC (centres undefined)	2	-2	71*	-4	-13
O=C(NCc1ccc(F)cc1)c1cc(C2CCCN(C(=O)CCCc3ccccc3)C2)on1 (centres undefined)	x	-1	x	x	x
COc1ccc(/C=N/NC(=O)c2nn(-c3ccccc3)c(=O)c3c(N)scc23)cc1	71*	16	-17	31	3
Nc1nnc(SCC(=O)Nc2cc(S(=O)(=O)N3CCOCC3)ccc2N2CCCC2)s1	x	18	1	x	x
CC(C)N1CCC(C)(C(=O)Nc2ccccc2Oc2ccccc2)C1 (centres undefined)	x	1	x	x	x
Cc1ccc(C(=O)N2c3ccccc3N(Cc3ccccc3)C(=O)C2(C)C)cc1	1	-3	52*	-4	-11
O=C(CSc1nnnn1C1CCCC1)Nc1ccc(F)cc1	-4	4	-33	2	62*
COc1ccc(S(=O)(=O)N2CCCC(C(=O)NCc3ccncc3)C2)cc1 (centres undefined)	-5	3	56*	2	9
CCOC(=O)CSc1nc2ccc(N)cc2s1	-9	8	7	-1	83*
CCN(c1ccccc1)S(=O)(=O)c1ccc(C(=O)N2CCN(c3ccccc3)CC2)cc1	x	0	10	x	x
CCC(C)[C@H](N)c1cn([C@@H](CCCCN)C(=O)N2CCNCC2)nn1 (some centres undefined)	-5	5	-8	50*	39
COc1cc2c(cc1OC)C(c1ccccc1O)N(C1CC(=O)N(c3ccccc3)C1=O)CC2 (centres undefined)	1	40*	21	4	0
CC1=CCC[C@@H]2[C@]3(CC/C(=C/CO)CO)CO[C@@]2(C1)[C@@H](O)C[C@H]3C	x	6	x	x	x
Cc1ccc(S(=O)(=O)N2CCCC(C(=O)NCCc3ccc(Cl)cc3)C2)cc1 (centres undefined)	x	7	-10	x	x
Cc1ccc(/C=C2/NC(=O)N(Cc3ccc(Br)cc3)C2=O)o1	13	16	-5	-6	0
CCOC(=O)Cn1c(=O)oc2cc(S(=O)(=O)NC(C)c3ccccc3)ccc21 (centres undefined)	0	1	6	6	7
COc1ccc(CN2C[C@@H](CO)O[C@@H](n3cnc4c(NCCO)ncnc43)C2)cc1	x	-49	x	x	x
Cc1ccc(C(=O)N/C(=C/c2ccco2)C(=O)N2CCCCC2)cc1	0	-12	-8	18	40
CC(C)=NNc1cnnc2ccc([N+](=O)[O-])cc12	x	-70	x	x	x
Cn1c(SCCCC(=O)c2ccccc2)nnc1-c1ccncc1	6	-91	0	7	68*
SMILES	eIF4H inh	PABP1 MLLE inh	CRFR2-BP antag	PABP FP inh	PHOSPHO1 block
O=C1CCc2cc(S(=O)(=O)N3CCC(C(=O)NC4CCCCCCC4)CC3)ccc2N1	6	-2	68*	8	-4
CC1(C)CC(=O)C2=C(C1)c1c(ccc3ccccc13)NC2c1cc([N+](=O)[O-])cc([N+](=O)[O-])c1O (centres undefined)	44	8	78*	20	41
CC12CCC(CC1O)C2C(=O)O (centres undefined)	x	-2	-14	x	x
Cc1cccc(C)c1OCC(=O)N/N=C/c1cc2c(cc1[N+](=O)[O-])OCO2	-2	-1	8	16	32
COC(=O)c1cc2ccccn2c2c(C(=O)OC)c(C(=O)OC)cc1-2	1	9	23	15	-9
COc1ccc(C(O)c2nc(-c3cc(F)cc(Cl)c3)cs2)cc1 (centres undefined)	x	4	x	x	x
CN(C)c1ncc(S(=O)(=O)c2ccc(Cl)cc2)c(-c2ccc(Cl)cc2Cl)n1	-3	7	56*	1	-1
Cc1cccc2c3c([nH]c12)CCN(C)C3	14	-1	7	-10	28
COc1ccc(CNC(=O)[C@H](C)NC(=O)C2CCN(S(=O)(=O)c3ccc(F)cc3)CC2)cc1	-12	11	82*	8	45
COc1ccc(OC)c(S(=O)(=O)NCCCN2CCOCC2)c1	x	5	1	x	x
CNC(=O)C1Cc2c(-c3ccc(Cl)cc3)ccnc2O1 (centres undefined)	x	9	x	x	x
O=C(N/N=C/c1ccc(OC(=O)c2ccccc2Cl)cc1)c1cc(O)cc(O)c1	92*	0	-4	91*	21
COc1cc(OC)c2c(c1)C(=O)c1cc(OC)cc(OC)c1C2=O	64	-17	2	46	107*
COc1ccc(C2N(Cc3ccccc3)CCN2Cc2ccccc2)cc1[N+](=O)[O-]	4	-15	0	8	60*
N#Cc1ccc(S(=O)(=O)N2CCCCC2c2cc(C(=O)NCc3ccccc3)no2)cc1 (centres undefined)	x	0	x	x	x
CC(C)Oc1cc(F)ccc1-c1cc(C(=O)NCCCn2ccnc2)[nH]n1	x	1	x	x	x
O=C(Oc1c(Br)cc([N+](=O)[O-])cc1Br)c1cccnc1	-6	2	68*	10	1
Cn1c(=O)n(C)c2cc(S(=O)(=O)Nc3ccccc3O)ccc21	19	1	-2	2	-6
Cn1ccnc1SCc1cn2ccccc2n1	32	6	72*	58	26
Cc1ccc(-c2nnc(SCC(=O)N3CCOCC3)nc2-c2ccc(C)cc2)cc1	-2	-15	4	4	68*
Cc1cccc(C(=O)Oc2ccc(/C=N/NC(=O)c3ccc(O)cc3)cc2)c1	5	13	105*	-5	33
COC(=O)CNC(c1ccccc1Cl)c1cc(Br)ccc1NS(=O)(=O)c1ccc(C)cc1 (centres undefined)	+	-2	-11	66	-18
C=C(C)Cn1c(=O)c2c(nc3n2CC(C)CN3Cc2ccccc2)n(C)c1=O (centres undefined)	-3	1	88*	-7	24
Clc1cccc(-c2sc(Nc3ccccc3)n[n+]2-c2ccccc2)c1Cl	1	16	-11	20	15
CCC(=O)N1CN(S(=O)(=O)c2ccc(C)cc2)CC1C (centres undefined)	6	16	11	3	-2
CC1(C(=O)NS(=O)(=O)Cc2cccc(Cl)c2)CCN1C(=O)C/C=C/c1ccccc1 (centres undefined)	x	0	x	x	x
Oc1ccc(-c2n[nH]c(=S)n2Cc2ccco2)cc1	-3	2	0	-7	100*
NC(=O)c1sc(=S)n2c1[nH]c(=O)c1sccc12	4	12	-47	39	17
